# Hits are enriched below; roughly 2% of the tested compounds scored in any of these assays.
# TDP-43 yeast inh: qHTS of TDP-43 Inhibitors. Potency, µM (doses to about 46.1 µM), for the others: at the highest dose growth rescue (activation), most hits filed as activators. AID 652104, 2013. 410,000 compounds, 1.8% hits. TDP-43 expressing yeast growth rescue, BacTiter-Glo, 24 h; note: % of control where 0% means no effect; nearly all actives have a fitted effect of over 50% in size
#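 Yeast expressing TDP-43 (pregrown in raffinose, seeded at OD600=0.02 in galactose medium) exposed to compounds 24 hr at 30 deg C. Growth read by BacTiter-Glo luminescence; rescue of toxicity appears as increased signal.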
# FUS suppressor: qHTS for Suppressors of FUS Proteinopathy: Primary screen using FUS-linked yeast assay | S. cerevisiae FUS-expressing, growth rescue, OD600, 24 h | Potency, µM (top dose mostly 76.6 µM), most hits filed as activators | 390,000 compounds, 0.24% hits;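 note: plate controls were DMSO vehicle for no effect and reference control for full effect; nearly all actives have a fitted effect of over 55% in size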
#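 S. cerevisiae expressing FUS from galactose induction served as the toxicity model. Growth after 24hr at 30C, read as absorbance at 600 nm, indicates suppression of toxicity; compounds dosed at several concentrations.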
# GRP78 ERSR act: qHTS for Inducers of the Endoplasmic Reticulum Stress Response (ERSR) in Human Glioma: qHTS | 420,000 compounds, 0.02% hits | U87-MG GRP78 promoter luciferase reporter, 16 h | AID 602332, 2012 | Potency, µM, for the others: at the top dose activation, most hits filed as activators; note: series mostly up to about 76 µM; % of control where 0% means no effect; nearly all actives have a fitted effect of over 35% in size
#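 ERSR induction read as luciferase luminescence (Bright-Glo, 10 min at room temperature) in stably transfected human U87-MG glioma cells exposed to compounds for 16 h, using GRP78 as sensor.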
# Abeta rescue: qHTS for compounds that reverse cellular toxicity of Amyloid beta (A-beta) peptide in yeast: Primary Screen; Potency, µM (doses to about 46.1 µM), usual class: activators; 410,000 compounds, 0.063% hits; yeast expressing A-beta42, growth rescue, OD600, 48 h; response scale: 0% DMSO, 100% iron-clioquinol control; note: nearly all actives have a fitted effect of over 55% in size
#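 Growth rescue measured by 600 nm absorbance after 48 h yeast culture at 30 C with compound. Values normalized between DMSO and an equimolar ferric chloride plus clioquinol control.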
# aSyn yeast inh: qHTS of alpha-syn Inhibitors. Yeast expressing alpha-synuclein, growth rescue, BacTiter-Glo, 24 h. 370,000 compounds, 0.14% hits. AID 652106, 2013. Potency, µM (series often up to 46.1 µM), without a hit: at the highest dose growth rescue (activation), usual class: activators; note: % of control where 0% means no effect; nearly all actives have a fitted effect of over 65% in size
#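 Rescue of yeast growth: cells expressing toxic alpha-synuclein, induced in galactose at OD600 0.02, incubated with compound 24 h at 30 C. ATP luminescence quantified growth; inhibitors of toxicity appear as activators.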
# MBNL1 CUG block: qHTS Assay for Inhibitors of MBNL1-poly(CUG) RNA binding. Muscleblind-like protein 1 (Homo sapiens), Q9NR56. TR-FRET MBNL1-His/biotin-(CUG)12 binding, 665/545 ratio. Potency, µM (highest dose often 57.5 µM), inactives show at the highest dose activity change, negative = inhibition, usual class: inhibitors. 280,000 compounds, 0.036% hits. AID 2675, 2010; active = well fitted inhibition curve with a large enough effect in the signal ratio, with a control signal flat, not every such curve was filed as active; inconclusive = small, poorly fitted or top-dose-only effect, or effect the other way, or a change in a side signal; inactive = no such curve, though single readings can be large or run the other way; the % refers to the signal ratio; note: % is set by controls: 0 for no effect and ±100 for the full control effect
# Target sequence (Q9NR56 whole entry, looked up): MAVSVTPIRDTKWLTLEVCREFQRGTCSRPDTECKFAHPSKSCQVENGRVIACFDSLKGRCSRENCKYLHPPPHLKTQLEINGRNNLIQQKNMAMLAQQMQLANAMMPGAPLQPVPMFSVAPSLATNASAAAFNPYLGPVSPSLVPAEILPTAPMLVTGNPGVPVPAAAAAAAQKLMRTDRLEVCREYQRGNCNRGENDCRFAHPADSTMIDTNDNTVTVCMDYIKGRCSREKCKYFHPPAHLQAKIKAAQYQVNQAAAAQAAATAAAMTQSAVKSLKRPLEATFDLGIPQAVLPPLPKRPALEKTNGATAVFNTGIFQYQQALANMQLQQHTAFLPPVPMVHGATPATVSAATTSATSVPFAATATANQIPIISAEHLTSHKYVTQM
#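 His-tagged MBNL1 binding to biotinylated (CUG)12 RNA was measured by TR-FRET using terbium anti-His antibody (0.055 ng/ul final) and streptavidin-XL665 (5 nM final). Compounds were titrated 92 nM to 58 uM; 60 min at room temperature.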
# An asterisk follows results filed as active; i = inactive; ? = inconclusive; / = not tested or not shown; [ ] = remark or other dose. Unless noted, calls come from the whole dose curve; as a rule, active = well fitted curve in the direction sought with a large enough effect; inconclusive = small, poorly fitted or top-dose-only effect, or another doubt; inactive = no such curve, though single readings can be large; an effect the other way counts as inactive or inconclusive. Potency is the fitted concentration of half-maximal effect.
SMILES,TDP-43 yeast inh,FUS suppressor,GRP78 ERSR act,Abeta rescue,aSyn yeast inh,MBNL1 CUG block
C/C(=N/NC(=O)c1ccc(C(C)(C)C)cc1)c1ccccn1,14µM*,i,-1%,i,?,/
Cc1ccc(CNC(=O)OC(C)(C)C)c(/C=C/S(=O)(=O)NCCc2ccccc2)c1,/,i,/,/,/,/
Cc1cc(C)c2sc(N3CCN(C(=O)C4CC4)CC3)nc2c1,13µM*,i,1%,i,/,/
O=C(CSc1ccc(-c2nc3ccccc3[nH]2)cn1)N1CCN(C(=O)c2ccco2)CC1,0%,14µM*,-3%,i,0%,3%
COCC(=O)n1nc(NCc2ccc(OC)cc2)nc1NCc1ccc(OC)cc1,18µM*,i,-7%,i,8%,3%
O=C(NCc1nc2ccccc2[nH]1)C1=C[C@@H](c2ccccc2)C[C@@H](OCc2ccc(CO)cc2)O1,3%,i,-1%,i,2%,17%
CCOC(=O)/C=C/c1cnn(-c2ccccc2)c1,13%,/,-3%,i,0%,-16%
O=C(O)CC1(CC(=O)Nc2ccc3ccccc3c2)CCCCC1,-8%,i,8%,i,1%,-8%
C=CC[C@@]1(c2ccc(Br)cc2OC)Oc2ccccc2-c2nccnc21,/,i,/,/,/,/
CCOc1ccc(C2=NNC(c3cccnc3)=Nc3ccc(OC)cc32)cc1,11%,i,4%,i,-3%,10%
FC(F)(F)c1ccnc(Sc2n[nH]c(C(F)(F)F)n2)c1,-83%,i,-3%,i,-15%,/
CCOC(=O)Cc1nnc(-c2ccccc2)o1,-7%,i,-2%,i,-4%,5%
O=C(O)CCc1ccc(-c2ccc(Br)cc2)o1,3.2µM*,i,4%,i,-44%,44%
COc1ccc(CNC(=O)C[C@H]2C[C@H](C(=O)N(C(C)C)C(C)C)[C@@]3(C)c4[nH]c5ccc(Cl)cc5c4CCN3C2=O)cc1OC,13µM*,?,-1%,i,13%,/
COc1ccc(S(=O)(=O)Nc2noc3ccccc23)cc1OC,?,i,-4%,i,-5%,-3%
CC1=CCC2C(=O)N(c3cccc(C(=O)NCc4ccccc4)c3)C(=O)C2C1 (configuration not stated),1%,i,-4%,i,5%,-6%
CCCC[C@H](CCCc1ccc(F)cc1)CCC(=O)N(c1ccccc1)c1ccccc1,/,i,/,/,/,/
COCc1ccc(CN2CCOc3c(cc(-c4ccc(SC)cc4)cc3OC)C2)o1,/,/,-5%,/,/,/
COCC(=O)N1CCC(C(=O)NCC2COc3ccccc3O2)CC1 (configuration not stated),/,i,/,/,/,/
N/C(=N\OC(=O)c1ccc(Cl)cc1Cl)c1ccc(Cl)cc1,10%,i,-6%,i,-42%,6%
CC1C/C(=C/c2cccn2C)C(=O)/C(=C/c2cccn2C)C1 (configuration not stated),13µM*,i,-8%,i,5%,?
CC1(C)CC(=O)C2=C(C1)Nc1cc3c(cc1C2c1ccc2c(c1)OCO2)OCO3 (configuration not stated),-8%,35µM*,5%,i,10%,13%
Cc1cccc(Nc2nc(N3CCOCC3)nc(N3CCOCC3)n2)c1,?,i,-3%,i,1%,-4%
Cc1cccc(CS(=O)(=O)c2ncc(Cl)c(C(=O)Nc3c(C)cccc3C)n2)c1,?,?,-17%,i,2%,-3%
O=S(=O)(Nc1ccc(N2CCOCC2)cc1)c1cc(Cl)ccc1Cl,14µM*,i,-1%,i,15%,-2%
SMILES,TDP-43 yeast inh,FUS suppressor,GRP78 ERSR act,Abeta rescue,aSyn yeast inh,MBNL1 CUG block
COc1ccc(-c2nn(-c3ccccc3)cc2/C=C/C(=O)N(C)CC(=O)Nc2cccc(F)c2)cc1OC,?,?,-2%,i,2%,/
CNC(=O)[C@@H]1C[C@H](Sc2nc3ccccc3[nH]2)CN1Cc1ccccc1C(F)(F)F,/,/,-3%,/,/,/
COc1ccc(OC)c(C(=O)COC(=O)c2ccc([N+](=O)[O-])o2)c1,22µM*,i,-4%,i,-37%,/
COc1cc(=O)n2c(c1C(=O)NCc1ccsc1)CCN(Cc1nc3ccccc3[nH]1)CC2,/,/,0%,/,/,/
Cc1ccc(NCc2cccn2-c2nnc(N3CCC(C(=O)NCCc4ccc(Cl)cc4)CC3)s2)cc1,35µM*,?,/,?,/,/
COc1ccc(S(=O)(=O)Nc2ccc3oc4c(c3c2)CCCC4)cc1,35µM*,i,2%,i,/,/
CCCC[C@@H]1Cc2[nH][nH]c(=O)c2[C@H](c2ccc(C(C)C)cc2)O1,20µM*,?,/,i,-20%,/
CCOc1ccc(C(=O)Nc2ccccc2CC)cc1[N+](=O)[O-],28µM*,i,-6%,?,-2%,21%
COc1cccc(/C=N/NC(=O)c2c(C)nc3ccc(Br)cn23)c1,6%,i,0%,i,-1%,11%
O=C(NCCc1nnc2n1CCN(Cc1c(F)cccc1F)CC2)c1ccco1,/,/,-7%,/,/,/
O=[N+]([O-])c1cccc(-c2nc(NCc3ccccc3)c3ccccc3n2)c1,9%,/,-4%,i,-2%,6%[11.5 µM]
O=C(NC(=S)N1CCN(c2ccc(C(F)(F)F)cc2[N+](=O)[O-])CC1)c1cccs1,20µM*,/,3%,i,-3%,5%
CC(/C=C/c1ccccc1)=N\NC(N)=S,13µM*,i,6%,i,0%,21%
COc1ccc(OC)c(-c2cc(Cl)c3c(c2)CC(CNC(=O)c2coc4c2C(=O)CCC4)O3)c1 (configuration not stated),/,/,2%,/,/,/
Cc1ncc2c(c1CNS(=O)(=O)N(C)C)CCN(C(=O)c1c(F)cccc1F)C2,/,/,-6%,/,/,/
Cc1cc(C(=O)NCc2nnc3n2CCN(Cc2ccc4c(c2)Cc2ccccc2-4)CC3)c(C)o1,/,/,-4%,/,/,/
Cc1ccc(O)c(C(=O)CC(=O)c2cccc(F)c2)c1,-49%,i,-1%,i,16µM*,2%
Cc1cc(Cl)c2oc(C(=O)N3CCN(C(=O)c4ccco4)CC3)c(C)c2c1,22µM*,?,6%,i,7%,-5%
NC(N)=NN=C(/C=C/c1ccc([N+](=O)[O-])o1)/C=C/c1ccc([N+](=O)[O-])o1,/,/,-12%,/,/,/
CCOC(=O)c1ccc(NC(=O)C2CCCN(c3cnccn3)C2)cc1 (configuration not stated),20µM*,i,20%,i,?,-10%

# Screening results deposited in PubChem BioAssay by National Center for Advancing Translational Sciences (NCATS).
